Screens as filed in PubChem.
MITF inh – inhibitors of human MITF. O75030. AlphaScreen MITF homodimerization, bead proximity signal. inhibition, % at 2.6 µM. actives 0.91% (n = 650,000); in the data active = inhibition above about 50%
Target sequence (O75030 whole entry, looked up): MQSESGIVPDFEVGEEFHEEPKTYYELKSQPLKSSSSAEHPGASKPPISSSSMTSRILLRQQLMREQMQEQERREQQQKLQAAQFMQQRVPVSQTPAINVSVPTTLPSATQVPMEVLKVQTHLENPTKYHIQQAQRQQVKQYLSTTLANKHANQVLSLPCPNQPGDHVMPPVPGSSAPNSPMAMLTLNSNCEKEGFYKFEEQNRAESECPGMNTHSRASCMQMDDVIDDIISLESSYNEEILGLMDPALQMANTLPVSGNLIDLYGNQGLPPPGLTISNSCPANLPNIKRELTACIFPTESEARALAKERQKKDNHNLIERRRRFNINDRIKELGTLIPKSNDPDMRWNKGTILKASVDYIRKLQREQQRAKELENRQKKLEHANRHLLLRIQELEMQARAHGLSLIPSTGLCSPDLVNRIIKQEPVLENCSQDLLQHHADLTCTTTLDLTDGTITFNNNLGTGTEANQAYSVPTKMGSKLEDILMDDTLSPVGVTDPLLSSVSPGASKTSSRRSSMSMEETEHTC
GPR151 activ – activates the human receptor GPR151. Q8TDV0. PathHunter beta-arrestin GPR151 cells, luminescence. activation, % at 11.2 µM. actives 1% (n = 650,000); in the data active = activation above about 4.9%
TEAD-YAP inh – TEAD-YAP interaction inhibition. HEK-TIYL cells, TEAD-Gal4/YAP UAS-luciferase luminescence. inhibition, % at 9.12 µM. actives 1.4% (n = 640,000). AID 1259422; in the data active = inhibition above about 32%
FBW7 act – activators of human E3 ligase FBW7; Q969H0; actives 0.13% (n = 650,000); normalized activity (activation), % at 26.1 µM; AlphaScreen FBW7–phospho-cyclin E peptide binding, activator screen; in the data active = normalized activity above about 1.9%;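 note: purified mutant Fbw7 with reduced substrate affinity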
A number is an active result; n = inactive; ! = not active in a repeat. A selection: hits, their analogues and other compounds. The true share with any hit is near 3.4%.

SMILES	MITF inh	GPR151 activ	TEAD-YAP inh	FBW7 act
CCCOC(=O)c1ccc(Br)c([N+](=O)[O-])c1	n	n	n	n
Cc1cc(NC(=O)CSc2nc3ccccc3c(=O)n2C2CCCC2)no1	n	n	50.0	n
CC(C)CN(CC(C)C)S(=O)(=O)c1ccc(C(=O)Nc2nc(-c3ccccn3)cs2)cc1	n	n	n	n
O=C(NCCc1ccc(S(=O)(=O)N2CCCCC2)cc1)c1ccc(C(=O)c2ccccc2)cc1	n	n	n	n
COc1ccc(-c2nnc3n2N=C(c2ccc(C)cc2)CS3)cc1	n	n	52	n
COc1ccc(Cl)cc1NC(=O)CN1C(=O)CC(c2ccco2)Sc2ccccc21 (configuration not stated)	n	n	45	n
Cc1cc(Br)ccc1OCC(=O)Nc1ccc(C(N)=O)cc1	n	n	n	n
Cc1c(Cl)c(C)c(C2=NON3N(C(=O)Nc4ccc(Cl)cc4)c4ccccc4N23)c(C)c1Cl	n	n	n	n
Cc1ccc(-c2nc(CSCC(=O)NCCN3CCOCC3)c(C)o2)cc1	n	n	n	n
CN(C)c1ccc(Nc2nc(NCC3CCCO3)c3ccccc3n2)cc1 (configuration not stated)	60	n	n	n
CCOc1ccc(S(=O)(=O)Nc2cc(OC)ccc2OC)cc1C	n	n	52	n
Cn1c(-c2ccccc2)c(C(C[N+](=O)[O-])c2ccc(C(F)(F)F)cc2)c2ccccc21 (configuration not stated)	n	n	n	n
COC(=O)c1cc(NC(=O)CCS(=O)(=O)c2ccc(OC)cc2)cc(C(=O)OC)c1	n	n	n	n
CC(=O)c1c(C)oc2ccc(N(C(=O)c3ccc(C)cc3)S(=O)(=O)c3cccc([N+](=O)[O-])c3)cc12	n	n	n	n
COc1cc(Cl)cc(/C=N\NC(=O)C2COc3cc4ccccc4cc3O2)c1O (configuration not stated)	n	n	52.7	n
Cn1nc(CC(=O)Nc2cccc(O)c2)c2ccccc2c1=O	n	n	n	n
CCn1ncc(CN2CCN(Cc3ccccc3)C(CCO)C2)c1C (configuration not stated)	n	n	n	n
CCCOc1ccc(/C(O)=C2\C(=O)C(=O)N(CCCN(C)C)C2c2ccc(OC)c(OC)c2)c(C)c1 (configuration not stated)	n	n	33	n
COC(=O)c1c(NC(C)=O)sc(C(=O)Nc2cccc([N+](=O)[O-])c2)c1C	n	n	n	n
CCOC(=O)c1sc2ncn(CC(=O)NCCC3=CCCCC3)c(=O)c2c1C	n	n	n	2.2
Clc1ccc(-n2ncc3c(N4CCN(c5cccc(Cl)c5)CC4)ncnc32)cc1	n	n	n	n
COc1ccccc1C(=O)NNC(=O)c1ccccn1	n	n	41	n
O=C(c1cccs1)N1CCc2c(nc(N3CCCCC3)[nH]c2=O)C1	n	n	n	n
N#Cc1ccc(NC(=O)CSc2ccc(Br)cc2)cc1	n	n	n	n
Fc1ccccc1OCCCn1cnc2ccccc21	n	n	n	n
SMILES	MITF inh	GPR151 activ	TEAD-YAP inh	FBW7 act
Cc1nc2c(C(=O)NCc3cccnc3)cnn2c(C)c1Cc1cccc(Cl)c1	n	n	n	n
COc1cc(Nc2nc(Nc3ccc(-n4ccnc4)cc3)nc3c2ncn3-c2ccsc2)cc(OC)c1OC	n	n	44	n
Nc1nnc(SCC(=O)Nc2ccc(Cl)c(Cl)c2)s1	n	n	n	n
COc1ccc(CCNc2nc(-c3ccccc3)ncc2C)cc1	n	n	42	n
O=C(N(c1cccc(C(F)(F)F)c1)C1C=CS(=O)(=O)C1)C(Cl)(Cl)Cl (configuration not stated)	n	n	53	n
CCOC(=O)CC(CC(C)C)NC(=O)Cn1cc(NC(=O)c2ccccc2F)cn1 (configuration not stated)	n	n	n	n
CCOc1cc(C)c(C(C)C)cc1S(=O)(=O)N1CCN(C)CC1	n	n	n	n
COCc1cc(C)c2c(N)c(C(=O)c3ccc(C)cc3C)sc2n1	n	n	n	3.7
NC(=O)c1cnn(-c2ccnc(NC(=O)Cc3ccc4c(c3)OCO4)c2)c1	n	n	45	n
COc1ccc(-c2ncc(C(=O)NCCN(C(C)C)C(C)C)s2)cn1	n	n	n	n
COc1ccc(S(=O)(=O)N2CCOc3ccccc32)cc1	n	n	49	n
CCOc1ccc(NC(=O)c2cnn3ccccc23)cc1	n	n	94.1	n
O=C1C(c2ccnc3ccccc23)=C(O)c2ccccc21	n	n	53	n
O=C(c1nc2ccccn2c1CN1CCCC(CN2CCOCC2)C1)N1CCOCC1 (configuration not stated)	n	n	n	n
Cn1cnc([N+](=O)[O-])c1S(=O)CC#N (configuration not stated)	n	n	56	n
Cc1cccc(NC(=O)C2(c3cc(-c4cccs4)on3)CC2)n1	n	n	n	n
CC(C)c1ccc(-c2csc(NC(=O)c3cc(Cl)cc(Cl)c3)n2)cc1	n	n	n	n
Cc1ccc(N2CC(C(=O)Nc3nccs3)CC2=O)cc1Cl (configuration not stated)	n	n	61	n
CCN1CCn2c3c(c4cc(Br)ccc42)CCCC31 (configuration not stated)	n	n	n	n
CCOC(=O)C1CCN(c2cc(NCC(=O)O)c3c4c(onc24)-c2ccccc2C3=O)CC1	70.2	n	n	n
c1ccc(-c2ccc(-c3nc(-c4ccccn4)no3)cc2)cc1	n	n	95	n
Cc1nc(Cl)c(C(=O)N(C)c2ccccc2)c(C)c1Cl	n	n	n	n
COc1ccc(COC(=O)C2=C(C)NC3=C(C(=O)CC(C)(C)C3)C2c2ccc(OC)cc2)cc1 (configuration not stated)	n	n	n	n
COc1ccc(-c2csc3ncnc(NCCCO)c23)cc1	n	n	n	n
CN(C)c1ccc2c(c1)OC(N)=C(C#N)C2c1cccc(C(F)(F)F)c1 (configuration not stated)	n	n	57	n
SMILES	MITF inh	GPR151 activ	TEAD-YAP inh	FBW7 act
CC1CCCCN1C(=O)c1ccc(F)cc1F (configuration not stated)	n	n	n	n
CCOc1cccc(/C=N/NC(=O)c2[nH]nc(-c3ccccc3)c2C)c1O	n	n	48	n
C=CCn1c(SCc2cccc(C)c2)nc2c1c(=O)[nH]c(=O)n2C	n	n	44.6	n
Cc1cccc(NC(c2cccc(C)n2)c2ccc3ccc(C)nc3c2O)n1 (configuration not stated)	n	n	n	n
CC(=O)NC1=NC(=O)/C(=C\c2c(Cl)cccc2Cl)S1	n	n	n	n
Cc1ccccc1OCC(=O)Nc1cccc(NC(=O)COc2ccccc2C)n1	n	n	n	n
CCC(=O)NC(c1cccs1)c1cc(Cl)c2cccnc2c1O (configuration not stated)	n	n	n	n
CCOc1cccc(/C=N/NC(=O)c2cc(-c3cccc([N+](=O)[O-])c3)n[nH]2)c1O	n	n	60	n
CCCn1c2ccccc2c2nnc(SCC(=O)NCc3ccco3)nc21	n	n	n	n
COc1ccc(/C=C(\C#N)c2ccccn2)c(OC)c1OC	n	n	n	n
O=C(Nc1ccc(Sc2nc3ccccc3s2)c(Cl)c1)c1cc([N+](=O)[O-])ccc1Cl	n	n	32.1	n
